# In the supplement of paper PMC7156485:
# System: HCC1569
# Experiment: H1.0 immunofluorescence intensity relative to DMSO (% of DMSO); higher = stronger H1.0 induction, active = 140 or more
# Details: concentration: 10 µM; 24 h
# Procedure, shortened: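 H1.0 nuclear intensity or cell number is expressed as percent of the plate control, with the median of replicates taken. HCC1569 and TDF cells were treated with compounds at 10 µM for 24 h at 37 °C, in triplicate, then fixed and immunostained for H1.0 with DAPI as a nuclear stain. HCC1569 values were smoothed to correct for positional effects.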
# 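Further: TDF is a line of transformed human dermal fibroblasts of mesenchymal origin.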
row,Compound,H1.0 immunofluorescence intensity
1,CC(C)NP(=O)(NC(C)C)OP(=O)(NC(C)C)NC(C)C [Tetraisopropyl pyrophosphoramide],105 (inactive)
2,COc1ccc2c(c1)=NC1=C(C)NCCC=21 [Harmaline],93.9 (inactive)
3,CC1OC1P(=O)([O-])[O-].[Na+].[Na+] (stereo not given) [Phosphomycin disodium],101 (inactive)
4,Clc1ccc(C(c2ccc(Cl)cc2)n2cc[n+](CC(OCc3ccc(Cl)cc3Cl)c3ccc(Cl)cc3Cl)c2)cc1.[Cl-] (stereo not given) [Calmidazolium chloride],95.3 (inactive)
5,COc1cc(C(=O)OC2CC3CCC(C2)N3C)ccc1O (stereo not given) [Fillalbin],94.5 (inactive)
6,O=C(O)C=CC(=O)O.O=C(O)C=CC(=O)O.c1ccc2nc(N3CCNCC3)ccc2c1 [Quipazine dimaleate],112 (inactive)
7,"COC(=O)C1(O)CC2OC1(C)n1c3ccccc3c3c4c(c5c6ccccc6n2c5c31)C(=O)NC4 (stereo not given) [K-252a, Nocardiopsis sp.]",75.8 (inactive)
8,CC1OC(OC2CC(O)C3(CO)C4C(O)CC5(C)C(C6COC(=O)C6)CCC5(O)C4CCC3(O)C2)C(O)C(O)C1O (stereo not given) [Dihydroouabain],82.2 (inactive)
9,NCCCNCCSP(=O)(O)O [Amifostine],98.1 (inactive)
10,"COc1ccc2c3c1OC1C(=O)CCC4(O)C(C2)N(CC2CC2)CCC314.Cl (single isomer, unassigned; (-)) [(-)-3-Methoxynaltrexone hydrochloride]",86.7 (inactive)
